In all, about 39,000 compounds went through this assay and about 3,300 (8.5%) were called active. The entries come from a sample that favours actives as a whole.
test system: HepG2; experiment: cytotoxicity call (relative viability < 0.9); conditions: 10 µM

| SMILES | cytotoxicity call |
| --- | --- |
| C[C@H](CO)N1C[C@H](C)[C@H](CN(C)S(=O)(=O)c2ccc3ccccc3c2)OCc2cn(nn2)CCCC1=O | inactive |
| C[C@@H]1CN([C@@H](C)CO)C(=O)c2cc(NS(=O)(=O)c3ccc(Cl)cc3)ccc2O[C@@H](C)CCCCO[C@H]1CN(C)Cc1ccc(C(F)(F)F)cc1 | active |
| C[C@@H](O[C@H]1OCCN(Cc2n[nH]nc2CN(C)C)[C@H]1c1ccc(F)cc1)c1cc(C(F)(F)F)cc(C(F)(F)F)c1 | active |
| COc1ccc(S(=O)(=O)N(C)C[C@@H]2OCCCC[C@@H](C)Oc3ccc(NS(=O)(=O)c4cn(C)cn4)cc3C(=O)N([C@@H](C)CO)C[C@H]2C)cc1 | inactive |
| CN(C)C(=O)[C@@H]1[C@@H](CO)[C@@H]2Cn3c(ccc(C4=CCCC4)c3=O)[C@H]1N2S(=O)(=O)c1cn(C)cn1 | inactive |
| CCCC#Cc1ccc2c(c1)O[C@@H](CN(C)S(=O)(=O)c1cccc(OC)c1)[C@@H](C)CN([C@H](C)CO)S2(=O)=O | inactive |
| C[C@H]1CCCCO[C@@H](CN(C)C(=O)Nc2ccc(C(F)(F)F)cc2)[C@@H](C)CN([C@@H](C)CO)C(=O)c2cc(N(C)C)ccc2O1 | inactive |
| C[C@@H]1CN([C@@H](C)CO)C(=O)c2cccc(NS(=O)(=O)c3cccs3)c2O[C@@H]1CN(C)Cc1ccc(Oc2ccccc2)cc1 | inactive |
| C[C@H]1CN([C@@H](C)CO)C(=O)c2cc(NC(=O)Nc3ccc(C(F)(F)F)cc3)ccc2O[C@@H]1CN(C)Cc1ccc(C(F)(F)F)cc1 | active |
| COc1cccc2c1C(=O)c1c(O)c3c(c(O)c1C2=O)CC(O)(C(C)=O)CC3OC1CC(N)C(O)C(C)O1.Cl (centres undefined) | active |
| O=[N+]([O-])c1ccc2nc(CO)[nH]c2c1 | inactive |
| C[C@@H]1CN([C@@H](C)CO)C(=O)c2cc(C#C[C@@H](C)O)cnc2O[C@H]1CN(C)C(=O)CN1CCOCC1 | inactive |
| Cc1cn(-c2cc(NC(=O)c3ccc(C)c(Nc4nccc(-c5cnccn5)n4)c3)cc(C(F)(F)F)c2)cn1 | inactive |
| COCC(=O)Nc1ccc2c(c1)C(=O)N(C)[C@@H]1CC[C@H](CC(=O)NCc3ccc(OC)cc3)O[C@H]1CO2 | inactive |
| COc1ccccc1C(=O)Nc1ccc2c(c1)C(=O)N(C)[C@@H]1CC[C@H](CC(=O)NCc3ccc(Cl)c(Cl)c3)O[C@@H]1CO2 | inactive |
| COc1ccc(NC(=O)N(C)C[C@H]2Oc3ccc(NC(=O)CCN4CCOCC4)cc3C(=O)N([C@H](C)CO)C[C@@H]2C)cc1 | inactive |
| COc1ccc(S(=O)(=O)Nc2ccc3c(c2)C(=O)N([C@@H](C)CO)C[C@H](C)[C@@H](CN(C)C(=O)Nc2cccc4ccccc24)OCCCC[C@H](C)O3)cc1 | inactive |
| C[C@H]1CN([C@@H](C)CO)S(=O)(=O)c2ccc(C#Cc3ccncc3)cc2O[C@H]1CN(C)S(=O)(=O)c1ccccc1 | active |
| O=C(N[C@H]1CC=CC[C@H](CC(=O)N(CCO)Cc2ccccc2)C(=O)N[C@@H](Cc2ccccc2)COC1=O)OCC1c2ccccc2-c2ccccc21 | active |
| COc1ccc(CC2c3cc(OC)c(OC)cc3CC[N+]2(C)CCC(=O)OCCCCCOC(=O)CC[N+]2(C)CCc3cc(OC)c(OC)cc3C2Cc2ccc(OC)c(OC)c2)cc1OC.O=S(=O)([O-])c1ccccc1.O=S(=O)([O-])c1ccccc1 (centres undefined) | inactive |

| SMILES | cytotoxicity call |
| --- | --- |
| COc1cccc(S(=O)(=O)Nc2ccc3c(c2)C(=O)N(C)C[C@H](OC)[C@H](C)CN(C(=O)Cc2cccnc2)[C@@H](C)CO3)c1 | inactive |
| C[C@@H]1CN([C@H](C)CO)C(=O)c2cc(NC(=O)C3CCCCC3)ccc2O[C@@H](C)CCCCO[C@H]1CN(C)C(=O)Cc1ccccc1 | inactive |
| O=C(Nc1cccnc1)c1nc2ncccn2n1 | inactive |
| C[C@H]1CN([C@@H](C)CO)C(=O)c2cc(C#Cc3ccccc3)cnc2O[C@@H]1CN(C)C(=O)CCN1CCCCC1 | active |
| COc1ccc(NC(=O)N(C)C[C@H]2Oc3ccc(NS(C)(=O)=O)cc3CC(=O)N([C@@H](C)CO)C[C@H]2C)cc1 | inactive |
| Cc1noc(C)c1NC(=O)N(C)C[C@@H]1Oc2ccc(NC(=O)Nc3ccc(C(F)(F)F)cc3)cc2CC(=O)N([C@H](C)CO)C[C@H]1C | inactive |
| CCCCCCCCCCCCCCCC(=O)OCC=C(C)C=CC=C(C)C=CC1=C(C)CCCC1(C)C | inactive |
| O=C(CN1CCOCC1)NCC[C@@H]1CC[C@@H](NC(=O)c2ccc3c(c2)OCO3)[C@H](CO)O1 | inactive |
| Cc1cc(C(=O)Nc2cccc3c2O[C@H](CN(C)Cc2ccc(C(=O)O)cc2)[C@H](C)CN([C@H](C)CO)C3=O)n(C)n1 | inactive |
| COc1ccc(S(=O)(=O)Nc2ccc3c(c2)C(=O)N([C@H](C)CO)C[C@H](C)[C@H](CN(C)S(=O)(=O)c2ccc(C)cc2)O3)cc1 | inactive |
| COc1ccc([C@H]([C@H](Cc2ccccc2)OC(C)=O)N(C/C=C/[C@@H](OC(C)=O)c2ccccc2)[C@@H](Cc2ccccc2)C(OC)OC)cc1 | active |
| C[C@H]1CN([C@@H](C)CO)C(=O)c2cccc(NC(=O)C3CC3)c2O[C@H]1CN(C)C(=O)NC1CCCCC1 | inactive |
| C[C@@H]1CCCCO[C@@H](CN(C)Cc2ccc(Cl)c(Cl)c2)[C@@H](C)CN([C@H](C)CO)C(=O)c2cc(NC(=O)Nc3ccc(C(F)(F)F)cc3)ccc2O1 | inactive |
| CCC(=O)N(C)C[C@@H]1Oc2ncc(C#C[C@H](C)O)cc2C(=O)N([C@@H](C)CO)C[C@H]1C | inactive |
| O=C(C[C@H]1CC[C@@H]2[C@H](COC[C@H](O)CN2CC2CCOCC2)O1)N1CCOCC1 | inactive |
| COc1ccc(-c2cnc3c(c2)C(=O)N([C@@H](C)CO)C[C@H](C)[C@@H](CN(C)C(=O)Cc2ccccn2)O3)cc1 | inactive |
| O=C(O)c1oc2ccccc2c1CSc1ccc(Cl)cc1 | inactive |
| C[C@H](CO)N1C[C@H](C)[C@H](CN(C)Cc2ccccc2)Oc2ncc(-c3cccc(C(F)(F)F)c3)cc2C1=O | inactive |
| CN1N=C(C(N)=O)CCC1=O | inactive |

From the antibiotic and cytotoxicity screens of Wong et al. (2023)
